Data: PubChem BioAssay AID1259313 (Sanford-Burnham Center for Chemical Genomics, 2017)
The whole screen tested about 340,000 compounds, of which about 8,500 (2.5%) were called active. This is one part of a sample in which actives are shown more often than they occur.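 Rule for the calls: active = melting temperature shift of at least 10% of the positive control shift, at one fixed dose; inactive = the rest.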

Each compound was assayed on Glutamate receptor ionotropic, NMDA 3A (GRIN3A) ligand-binding domain (assay: NR3A LBD thermal stabilization by compounds – biophysical, differential scanning fluorimetry, uHTS, primary screen (AID 1259313)). Conditions: at 25 µM, stronger effect = higher value, 0% = protein alone, 100% = glycine-bound protein.

Tm shift relative to glycine control, active:
Cc1ccc(-c2csc(-c3c[nH]c4ccccc34)n2)cc1 25.6%
Cc1ccc(-n2ncc(C(=O)NC3CC3)c2C2CCN(C(=O)OC(C)(C)C)CC2)c(C)c1 13.4%
COc1ccc(/C=C(\C#N)c2c[nH]c3ccccc23)cc1 35.2%
O=C(N/N=C/c1ccc([N+](=O)[O-])o1)c1cn(-c2ccccc2)nc1-c1ccc(F)cc1 57.3%
COc1ccc(S(=O)(=O)Nc2ccc(O)c(Sc3nc4ccccc4s3)c2)cc1 11.6%
Fc1c(F)c(C(F)(F)F)c(F)c(F)c1N1CCN(c2ccc3nnc(C(F)(F)F)n3n2)CC1 33.4%
O=C(Nc1ccc(Cl)c(Cl)c1)N1CC=C(c2ccccc2)CC1 12.9%
COc1cc(NC(=O)c2cccs2)ccc1NC(=O)c1ccccc1Cl 11.9%
Cc1nn(-c2ccccc2)c(Cl)c1/C=C/C(=O)c1ccc(O)cc1 15.2%
CCOc1ccc(N=C2NC(=O)S/C2=C\c2ccc(O)cc2)cc1 15.1%
O=C(Nc1ccc(-c2csc(Nc3cccc(C(F)(F)F)c3)n2)cc1)c1cccc(C(F)(F)F)c1 25.4%
COc1ccc(OC)c(Nc2nc(-c3ccc(O)c(O)c3)cs2)c1 19%
O=C1NC(Nc2nc3ccccc3s2)(C(F)(F)F)C(=O)N1C1CCCCC1 (stereo unspecified) 13.7%
C=CCSc1nsc(NC(=O)Nc2cccc(C(C)=O)c2)n1 15.6%
Cc1cc2nc(-c3ccc(NC(=O)c4cccnc4)cc3)oc2cc1C 24.6%

Tm shift relative to glycine control, inactive:
O=C(c1cccc(Br)c1)N1CCN(C2=NS(=O)(=O)c3ccccc32)CC1 -0.26%
Cc1ccc(C)c(NC(=O)COC(=O)Cn2c(C)csc2=O)c1 3.33%
CCN(Cc1ccncc1)C(=O)c1cccc(S(=O)(=O)N2CCOCC2)c1 0.46%
CC(C)NC(=O)NC(=O)CSc1nnc(-c2ccccc2F)n1N -0.64%
COC(=O)c1ccc(COc2cc([N+](=O)[O-])cc3cccnc23)cc1 -1.16%
Cc1cc(F)ccc1NC(=S)NCCc1ccccc1 -1.3%
O=C(O)CC/C(=N\NC(=O)c1ccc(F)cc1)c1ccc(Br)cc1 -1.55%
COc1ccc(NC(=O)CN(C)C(=O)/C=C/c2cn(Cc3ccccc3)nc2-c2cccnc2)cc1 -0.36%
Cc1cc(C)nc(NS(=O)(=O)c2ccc(N/C=C\C(=O)c3cccs3)cc2)n1 -2.02%
OCC[C@H]1C[C@H](O)[C@@H](O)[C@]2(CCc3ccccc3O2)O1 1.78%
COc1cc2ccccc2cc1C(=O)N(CCN(C)C)c1nc2c(F)cccc2s1 3.31%
COc1ccc([C@H]2[C@H](C(C)=O)N3N=Cc4ccccc4C3C23C(=O)OC(C)(C)OC3=O)cc1 (stereo partly specified) 1.26%
C/C(Cc1ccccc1)=N\NC(=O)CNC(=O)c1ccccc1Cl 0%
Cc1nc(NNC(=O)c2ccccc2)cc(-c2ccccc2)n1 -0.16%
CCCCn1c(N)c(N(CCC(C)C)C(=O)CC2OC(=O)c3ccccc32)c(=O)[nH]c1=O (stereo unspecified) -1.19%
C=CCn1c(SCc2ccc(C(=O)NCCO)cc2)nc2ccccc2c1=O -2.22%
Cc1cc(NC(=O)CN2C(=O)NC(CCc3ccccc3)C2=O)no1 (stereo unspecified) 0%
O=C(CN(CC1CCCO1)C(=O)CNS(=O)(=O)c1ccc(Cl)cc1)NCc1ccccc1 (stereo unspecified) 2.76%
COc1ccc(Br)c2c1C(=O)CC2 2.15%
COC(=O)C1NN=C(C(=O)c2ccc(Br)cc2)C1c1cccc(Br)c1 (stereo unspecified) -3.88%
O=C(CSc1nn(-c2ccc(F)cc2)c(=S)s1)NC1CCS(=O)(=O)C1 (stereo unspecified) -1.94%
CC(=O)NCc1ccc(-c2csc(NC(=O)CCCc3nc4ccccc4c(=O)[nH]3)n2)cc1 -1.27%
Cc1cccc(C(=O)Nc2ccccc2C(=O)NCc2cccnc2)c1 -0.85%
CCC1SC2=NCCN2C1(O)c1ccc(Cl)cc1 (stereo unspecified) -1.83%
CCn1c(SCCC(C)C)nnc1-c1c[nH]c2ccccc12 -26.6%
O=[N+]([O-])c1ccccc1SNc1ccccn1 1.04%
COC(=O)c1ccc(NC(=O)C23CC4CC(C2)CC(n2cnc(Cl)n2)(C4)C3)cc1 -0.61%
CN(Cc1ccccc1)C(=O)CCNC(=O)Cn1cnc2ccccc2c1=O 1.47%
C/C(CC(=O)NC(C)(C)C)=N\NC(=O)c1ccco1 -2.4%
COc1ccc(Nc2ncnc3sc(C)cc23)cc1 -17.1%
Cc1c(NC(=O)c2cc(-c3ccc(Cl)s3)nc3ccccc23)c(=O)n(-c2ccccc2)n1C 1.05%
COC(=O)C1CCN(C(=O)c2ccc3oc(Cc4ccc(Cl)cc4)nc3c2)CC1 0.94%
Oc1[nH]c2ccc(Br)cc2c1N=Nc1nn[nH]n1 4.42%
CN(C)CCNc1ccc(-c2n[nH]c(=O)c3ccccc23)cc1[N+](=O)[O-] -4.51%
Cc1cnc(CN(C)C(=O)C2CCC(=O)N(CCc3cccc(F)c3)C2)[nH]1 (stereo unspecified) -3.25%
COc1ccc(Cc2nnc(N/N=C/c3ccccc3O)[nH]c2=O)cc1OC -2.87%
COc1cccc(NC(=O)COC(=O)/C=C/c2ccco2)c1 -0.92%
Cc1cc(NC(=O)COc2ccc([N+](=O)[O-])cc2)no1 1.03%
CCOc1ccc2[nH]c3nc(SCC(=O)NC4CCCC4)nnc3c2c1 -4.45%
Nc1ncnc(Nc2cccc(Cl)c2Cl)n1 -0.42%
O=C(Nc1ccc(Cl)cc1)C1c2cccc[n+]2CC(=O)N1Cc1ccc2c(c1)OCO2 (stereo unspecified) 0.68%
COC(=O)CN(C(=S)Nc1ccc(Cl)cc1)C1CC(=O)N(c2ccc(OC)cc2)C1=O (stereo unspecified) 1.51%
CC1CC(C)CN(CCC(=O)Nc2ccc3c(c2)CCC3)C1 (stereo unspecified) 2.54%
O=C1CC(Cc2ccccc2)C(=O)N1c1ccc(Cl)cn1 (stereo unspecified) 1.69%
COCCN(CCOC)S(=O)(=O)NC[C@H]1O[C@@H](n2cnc3c(N)ncnc32)[C@H](O)[C@@H]1O -2.01%
CC[C@]1(C(=O)OC)[C@H]2C(=O)N(Cc3ccccc3)C(=O)[C@H]2[C@H]2CN=C(SCc3ccccc3)N21 -1.15%
CCCC(C(=O)n1nc(C)cc1C)C(NS(=O)(=O)c1ccc(C)cc1)c1ccccc1 (stereo unspecified) -0.23%
Cn1c(Cc2cccc3ccccc23)nnc1SCC(=O)N1CCN(c2cccc(Cl)c2)CC1 5.43%
O=C(CNCCO)NC12CC3CC(CC(C3)C1)C2 -0.61%
CCCN(CCC)S(=O)(=O)c1cc2c(cc1Br)CCN2C(=O)CC -0.99%
CCc1ccc(NC(=O)Cn2nnc(C(=O)NCc3ccc4c(c3)OCO4)c2N)cc1 8.72%
CN(C)c1ccc(/C=C/C(=O)c2ccc(O)cc2)cc1[N+](=O)[O-] 5.36%
CCOc1cc2[nH]c(=S)n(Cc3ccc(C(=O)NCCOC)cc3)c(=O)c2cc1OCC -2.12%
O=C(Nc1ccc(OC(F)(F)F)cc1)c1ccc2c(c1)no[n+]2[O-] -3.76%
COc1ccc(-c2cc(C(=O)N3CCN(Cc4ccc5c(c4)OCO5)CC3)on2)cc1OC -2.25%
O=C(Nc1nnc(SCc2ccccc2Cl)s1)c1cccc([N+](=O)[O-])c1 -14.6%
